This is a sample that favours compounds with a hit; in the whole collection about 6.5% have one here.
HCMV inh: qHTS Assay for inhibitors of the human cytomegalovirus (HCMV); HFF cells, HCMV-luciferase reporter, 72 h; stronger effect = lower value; activity change, negative = inhibition, % at 57.5 µM; hit rate 4.5% among 410,000; AID 1259415, 2018; in the data active = activity change below about -60%; inconclusive = no clear call, values can overlap the other calls; inactive = above about -39%
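Cell-based, HFFs, 1000 cells/well, 16 h 37C; cpds in DMSO + HCMV-luc, MOI 1 PFU/cell; 72 h 37C; OneGlo luminescence after 5 min RT; norm. to buffer vs Salinomycin 10uM.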
VACV mCherry inh: qHTS for Stage-Specific Inhibitors of Vaccinia Orthopoxvirus: mCherry Reporter Primary qHTS | Vaccinia virus mCherry reporter infection, fluorescence | Potency, µM (doses to about 36.5 µM), for the others: at the top dose activity change, negative = inhibition, hits mostly inhibitors | hit rate 0.63% among 310,000 | AID 720579, 2013; calls by dose curve; tested in A549 cells; also: potency is read from the fitted curve at half-maximal effect; nearly all actives have a fitted effect of over 35% in size
MARV entry inh: qHTS for inhibitors of binding or entry into cells for Marburg Virus | hit rate 1.8% among 300,000 | Marburg virus pseudotyped entry inhibition, cell reporter | Potency, µM (top dose mostly 37.8 µM), inactives show top-dose activity change, negative = inhibition, most hits filed as inhibitors; calls by dose curve; tested in HEK293 cells; also: potency is read from the fitted curve at half-maximal effect
FMDV antiviral: High Throughput Screening for Foot and Mouth Disease Virus Antivirals; FMDV antiviral cell-based qHTS; hit rate 1.2% among 410,000; Potency, µM (highest dose often 57.9 µM), for inactives: at the top dose activity change, negative = inhibition, actives largely listed as inhibitors; calls by dose curve; tested in HEK293T cells; also: read-out not given here; potency is read from the fitted curve at half-maximal effect; nearly all actives have a fitted effect of over 45% in size
Lassa entry inh: qHTS for Inhibitors of binding or entry into cells for Lassa Virus; Potency, µM (doses to about 37.9 µM), inactives show at the highest dose activity change, negative = inhibition, usual class: inhibitors; Lassa virus pseudotype entry inhibition, cell reporter; hit rate 1.2% among 300,000; calls by dose curve; tested in HEK293 cells; also: potency is read from the fitted curve at half-maximal effect; nearly all actives have a fitted effect of over 50% in size
Vaccinia Venus: qHTS for Stage-Specific Inhibitors of Vaccinia Orthopoxvirus: Venus Reporter Primary qHTS. Vaccinia virus Venus reporter expression, fluorescence. Potency, µM (doses to about 36.5 µM), without a hit: top-dose activity change, negative = inhibition, hits mostly inhibitors. hit rate 0.46% among 330,000. AID 720580, 2013; calls by dose curve; tested in A549 cells; also: potency is read from the fitted curve at half-maximal effect; nearly all actives have a fitted effect of over 30% in size
* = called active by the depositor; i = inactive; ? = inconclusive; · = no result given; ! = not confirmed by another sample; [ ] = remark or other dose. % is scaled to controls: 0 for no effect and ±100 for the full control effect.

SMILES	HCMV inh	VACV mCherry inh	MARV entry inh	FMDV antiviral	Lassa entry inh	Vaccinia Venus
CC(C)(C)OC(=O)N1CCc2nc3ccccc3c(N)c2C1=O	-10.2	·	·	·	·	·
COCCn1c(C)cc(/C=C2/NC(=O)N(c3cccc(Cl)c3)C2=O)c1C	-66.3*	?	·	-21.3%	·	?
C=C1C(=O)c2sccc2C(c2ccc(OC)c(OC)c2)C1COC(C)=O (stereo not given)	-101.5*	5.01µM*	0.891µM*	12.6µM*	7.94µM*	7.08µM*
CCCn1c(NC(=O)c2ccc([N+](=O)[O-])o2)nc2ccccc21	-62.8*	?	?	-9.1%	-28.7%	-9.6%
CCn1nc(C)cc1C(=O)OCC(=O)c1ccc(Cl)cc1	15.6	-7.0%	12.8%[46.1 µM]	-0.8%	-7.6%[46.1 µM]	-1.1%
COc1ccc(-c2cn(Cc3ccc(C(=O)c4ccccc4)cc3)nn2)cc1	-82.3*	?	·	10.0%	·	?
CCN1CCN(C(=O)Cn2ncc3c4ccccc4n(Cc4ccccc4F)c3c2=O)CC1	-24.9	-15.1%	-33.7%[46.1 µM]	-11.8%	0.5%[46.1 µM]	-7.7%
O=C(CSc1nnc(-c2ccc3c(c2)OCO3)o1)Nc1ncc(Cl)cc1Cl	-60.9*	-14.2%	-8.1%	4.8%	5.4%	-16.5%
C1=Cc2ccccc2/C1=C/c1ccc2c(c1)OCO2	·	-13.6%	·	·	·	-5.2%
CC(C)(C)c1ccc(C(=O)Nc2ccc(S(=O)(=O)Nc3cnc4ccccc4n3)cc2)cc1	-70.5*	-6.3%	?	2.0%	-7.8%	-2.1%
Cc1ccc(C2C3=C(CC(C)(C)CC3=O)OC3=C2C(=O)CC(C)(C)C3)cc1	-19.8	-0.4%	-7.5%[46.1 µM]	2.4%	?	-13.4%
CCCCN(CC)CCNC(=O)c1ccc2c(Cl)c3c(nc2c1)CCC3	-34.5	?	?	-11.9%	?	-27.6%
O=C(O)c1ccc(CN2CCCCC2)o1	-68.0*	-7.2%	0.7%	·	16.3%	-7.2%
Cc1cc(C)cc(N=Cc2ccc([N+](=O)[O-])s2)c1	-1.5	-21.3%	?	0.0%	?	-7.0%
C(=C\c1ccccc1)/CN1CCN(c2ncnc3c2oc2ccccc23)CC1	-72.7*	·	?	20µM*	-15.5%	·
Cc1c(C(=O)NC2CCCCCC2)sc2ncnc(NCC3CCCO3)c12 (stereo not given)	·	-9.7%	·	-9.0%	·	-8.5%
COc1cc(/C=C/C(=O)c2ccc(NS(=O)(=O)c3ccc(C)cc3)cc2)cc(OC)c1O	-101.0*	?	?	-18.0%	?	222.4%
O=C(C[n+]1ccccc1Br)c1ccc(F)cc1	·	-12.5%	·	·	·	-9.4%
COc1cc(C(=O)N2CCC(N3CCN(C)CC3)CC2)ccc1Nc1ncc2c(n1)N(C)c1ccccc1C(=O)N2C	-72.7*	·	·	·	·	·
O=C(NCCN1CCOCC1)c1cccc2c1C(=O)c1ccc(N3CCCC3)cc1S2(=O)=O	-11.5	i	·	9.5%	·	3.6%
C/C(=N\NC(=O)c1ccc(Cl)cc1)c1cccs1	-4.9	-26.3%	?	-47.9%	3.55µM*	?
Cc1oc(-c2ccccc2Cl)nc1Cn1cccc1C1=NC(c2ccccc2)CO1 (stereo not given)	?	-28.3%	?	?	7.3µM*	-12.0%
COc1ccc(CCNc2nc(SCc3cccc(Cl)c3)nc3ccccc23)cc1OC	65.3	-26.9%	·	?	12.6%[46.1 µM]	?
CCOC(=O)c1c(C)[nH]c(CCC(=O)Nc2ccc(Cl)cc2C)c1C	8.5	-2.7%	·	-22.9%	-17.6%[46.1 µM]	-5.7%
Cc1cccnc1NC(=O)c1ccccc1-c1ccccc1C(=O)Nc1ncccc1C	-7.4	i	3.7%	-3.6%	7.31µM*	1.9%
SMILES	HCMV inh	VACV mCherry inh	MARV entry inh	FMDV antiviral	Lassa entry inh	Vaccinia Venus
CNCC(=O)c1c[nH]c2ccccc12	·	-8.3%	·	·	·	-10.9%
CCCCN1C(=O)/C(=C/C=C/c2ccco2)C(=O)NC1=S	20.2	-14.8%	1.5%[46.1 µM]	-7.2%	6.2%	49.6%
CCN1CCN(c2nc3c(C)cccn3c(=O)c2/C=C(\C#N)C(=O)NC)CC1	-72.4*	-11.8%	-7.3%	-8.2%	?	-13.9%
Oc1ccc2c3c1O[C@H]1c4oc5ccccc5c4C[C@@]4(O)C(C2)N(CC2CC2)CCC314 (stereo not given in full)	·	·	10.3µM*	·	·	·
CCCCN(CC)CCCNC(=O)Nc1sc2nc3n(c(=O)c2c1C)CCC(C)CC3 (stereo not given)	-37.2	i	10µM*	0.0%	·	-4.6%
CCCCN(CC)CCNC(=O)c1cn(C)c(=O)c2c1c1ccccc1n2C	-62.2*!	-7.3%	-34.9%[46.1 µM]	3.2%	?	3.3%
Cc1ccc2nc(-c3ccncc3)cc(-c3ccccc3)c2c1	5.9	·	13µM*	0.0%	-1.5%	·
CC(CNC(=O)c1ccc2c(c1)OCO2)c1ccc([N+](=O)[O-])cc1 (stereo not given)	-63.2*	-9.0%	-28.2%[46.1 µM]	-14.0%	-26.4%[46.1 µM]	-10.8%
CN(Cc1ccc(Cl)c(Cl)c1)C(=O)c1ccccc1SCC(=O)N1CCCC1	-98.6*	-9.3%	-16.5%[46.1 µM]	-15.8%	-11.9%	-10.9%
O=C1c2ccccc2C(=O)N1CCCC[C@]12Cc3ccccc3[C@H](O1)c1c(c3ccccc3oc1=O)O2	·	·	-29.2%[14.2 µM]	·	·	·
C=CCn1c(C)cc(C(=O)CN2C(=O)c3ccccc3S2(=O)=O)c1C	·	i	?	39.8µM*	?	-22.0%
Cc1ccc(-c2nc3cc(N)ccc3o2)cc1	172.8	·	?	-34.1%	?	·
COc1ccccc1CNC(=O)c1cccc(NC(=O)N2CCSc3ncccc32)c1	0.0	-6.1%	·	0.0%	-0.9%[46.1 µM]	-8.3%
C[C@@H]1[C@@H](c2ccccc2)c2cc3ccccc3nc2-c2nc3ccccc3cc2[C@H]1C(=O)N1CCCC1	·	·	25.3%[14.2 µM]	·	?	·
COc1ccc(CN2C(=O)N(c3ccc(F)cc3)C(=O)C2CC(=O)Nc2cc(OC)cc(OC)c2)cc1 (stereo not given)	?	-9.6%	·	-9.0%	-25.0%[46.1 µM]	-7.4%
CCCOc1ccccc1N/C(=N/c1nc(C)cc(C)n1)NC(=O)Nc1ccc(Cl)cc1	-38.4	-8.0%	0.708µM*	-26.9%	?	0.7%
CC(=O)Nc1ccc(S(=O)(=O)N(C)c2ccc(OCCOc3ccccc3F)cc2)cc1	0.0	-14.3%	1.4%	-10.2%	-18.7%	-7.2%
NC(=O)c1nsc(C(=O)N(c2cccc(F)c2)C(C(=O)NCc2ccccc2)c2ccc(O)cc2)c1N (stereo not given)	-18.2	-28.2%	?	0.4%	?	-14.5%
CNC(=O)/C(C#N)=C/c1c(N2CCN(C)CC2)nc2c(C)cccn2c1=O	15.5	·	·	-8.0%	·	·

High-throughput results from PubChem BioAssay.
